An excerpt weighted towards active compounds, which were near 1% of everything screened.
FadD28 binding: inhibitors of FadD28 bisubstrate probe binding, primary screen, biochemical, fluorescence polarization, single point | inhibition, % at 12.5 µM | AID 588549, 2011 | 360,000 compounds, 0.22% hits | Mycobacterium tuberculosis FadD28 fatty-acid-AMP ligase; in the data active = inhibition above about 8.5%, passing the limit was not always enough
PrP 5UTR inh: inhibition of PrP 5' UTR reporter expression; cell-based PrP 5' UTR mRNA reporter, plate reader; inhibition, % (concentration not given with the values); 340,000 compounds, 0.35% hits; AID 488862, 2010; in the data active = inhibition above about 52%; note: 0 = median of the neutral control wells
SSB-PriA inh: inhibitors of Klebsiella pneumoniae PriA binding to SSB C-terminal tail, primary screen, biochemical, AlphaScreen. AlphaScreen SSBct-PriA binding, biotinylated peptide. 430,000 compounds, 0.6% hits. PriA–SSB C-terminal tail interaction (Klebsiella pneumoniae). inhibition, % at 33 µM; in the data active = inhibition mostly above about 37%, no sharp cut-off; inactive = mostly below about 20%;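 note: plate controls were negative control peptide for no effect and reference peptide for full effect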
BioA inh: M. tuberculosis BioA enzyme inhibitors, primary screen, biochemical, plate reader, single point, HTS. AID 602481, 2012. purified M. tuberculosis BioA enzyme. 7,8-diaminopelargonic acid synthase BioA (Mycobacterium tuberculosis). 360,000 compounds, 0.096% hits. inhibition, % at 9.99 µM; in the data active = inhibition above about 40%
TcdB GH inh: TcdB glycohydrolase inhibitors, primary screen, biochemical, single point, plate reader; Toxin B (Clostridioides difficile), P18177; TcdB glycohydrolase enzymatic assay; inhibition, % at 9.99 µM; 350,000 compounds, 0.24% hits; AID 652162, 2013; in the data active = inhibition above about 10%
Mtb hypoxia rep: PubChem AID 1159583. M. tuberculosis hypoxia-regulated fluorescent reporter, fluorescence. fluorescence inhibition, % (no concentration beside the values). 300,000 compounds, 0.1% hits; in the data active = fluorescence inhibition mostly above about 23%, no sharp cut-off; inactive = mostly below about 17%
* hit, by the source's call; . = no result given; ! = not confirmed by another sample.

SMILES	FadD28 binding	PrP 5UTR inh	SSB-PriA inh	BioA inh	TcdB GH inh	Mtb hypoxia rep
Oc1ccc(-c2cn3ccccc3n2)cc1	1	-93	0	.	41*	10
O=C(NC1CCCC1)c1sc(=S)n2c1[nH]c(=O)c1ccccc12	29*	-8	-14	-2	.	0
CC(=O)Nc1n[nH]c(=S)s1	-3	-11	-8	.	18*	.
CCNC(=O)C[C@@H]1CC[C@@H]2[C@H](COC[C@H](O)CN2C(=O)Nc2ccc(Cl)c(Cl)c2)O1	.	.	.	-2	1	.
CCC(C)C1/C=C\CC(NC(=O)OCC2c3ccccc3-c3ccccc32)CC(=O)N1Cc1ccccc1 (stereo unspecified)	-1	-4	-8	-1	.	.
Cc1cc(C)nc(NC(N)=NCCc2ccccc2)n1	-1	-14	-3	2	10*	16
Cc1ccnc2c1ccc1ccccc12	-1	9	-3	-2	2	-5
COc1ccccc1-c1cn(CC[C@H]2CC[C@@H](NC(=O)CCN3CCCCC3)[C@H](CO)O2)nn1	.	.	.	0	-1	.
COc1cccc(NC(=O)CCC2CCN(C(=O)c3sccc3C)CC2)c1	-1	-11	2	4	1	5
CN(CC(=O)Nc1ccc(Cl)cc1)C(=O)c1ccc(N2CCCC2=O)cc1	1	.	-9	-1	1	4
CC(Oc1ccc(Cl)cc1Cl)C(=O)Nc1ccc(O)cc1 (stereo unspecified)	-3	-14	-15	.	14*	1
S=C(NCCN1CCOCC1)Nc1ccc(Nc2ccccc2)cc1	1	-10	8	2	31*	-8
COc1ccc2c(CC(=O)Nc3ccc(S(N)(=O)=O)cc3)cc(=O)oc2c1	.	.	3	.	.	.
C(=C\c1nc(N2CCCC2)c2ccccc2n1)/c1ccccc1	-1	-8	-67	.	.	45*
CCOC(=O)N1CCN(C(=O)Cc2csc(Nc3ccccc3)n2)CC1	.	.	-27	.	.	.
CCOC(=O)CSC1=C(C#N)C(c2ccccc2[N+](=O)[O-])C(C(=O)OC)C(=O)N1 (stereo unspecified)	.	.	18	.	.	.
O=[N+]([O-])c1ccccc1N/N=C/c1ccccc1	0	-90	.	0	-1	.
COc1ccc(O)c(/C=N/NC(=S)Nc2cccc(S(=O)(=O)N(C)C)c2)c1	18*	16	.	-1	.	.
CCCNC(=O)NC[C@@H]1[C@H](c2ccc(C3=CCCC3)cc2)[C@@H](CO)N1C(C)=O	.	.	.	6	.	.
O=C(CCCSc1ccc(F)cc1)Nc1nc(-c2ccccn2)cs1	.	.	11	.	.	.
Cc1cc(NC(=O)Cn2cccc(-c3nc(C4CC4)no3)c2=O)no1	.	.	26*	.	.	.
O=C1NC(=S)SC1=Cc1ccc(N(CCCl)CCCl)cc1	14*	-14	6	-17	1	19
CCCCCOc1ccc(NC(=O)CSc2cccc3cccnc23)cc1	-3	-12	79*	.	-1	12
COc1ccc(NC2CCCN(C(=O)CCC3=NNC(=O)CC3)C2)cc1 (stereo unspecified)	-2	-19	-3	-1	1	-4
Cc1ccc(-c2csc(NC(=O)c3cccc(C)c3)c2C(=O)O)cc1	1	-25	-7	-3	6	-9
SMILES	FadD28 binding	PrP 5UTR inh	SSB-PriA inh	BioA inh	TcdB GH inh	Mtb hypoxia rep
COC(=O)c1ccc(NC(=O)NS(=O)(=O)c2ccc(C)cc2)cc1	-2	-34	-4	-1	.	6
COC(=O)CCC(=O)OC1(C)C(=O)C=C2C=C(C3CC3)N(c3ccccc3)C=C2C1=O (stereo unspecified)	0	-20	-7	7	-1	18
COc1cc(Br)c(Br)c(Br)c1N	-2	-17	-14	.	1	4
O=C(CSc1cccc2cccnc12)NN=Cc1ccc(F)cc1	.	.	.	.	.	6
O=C1CCCCCN1CSc1nc2ccccc2s1	-7	-11	-5	.	.	17
COc1ccc(C2(C)NN=C3Sc4ccccc4N32)cc1 (stereo unspecified)	.	.	41*	.	.	.
COc1ccc(N2CCN(C(=O)c3ccc(Cn4nc(C)c([N+](=O)[O-])c4C)o3)CC2)cc1	0	10	48*	1	3	-5
O=C(Nc1cccc2ncccc12)c1ccc(Cl)cc1	1	-21	48*	-1	-1	15
